Source: PubChem BioAssay
Compounds with a hit are over-represented: about 2.6% of the library has one in this group of screens.
GLP-1R agonist = qHTS of GLP-1 Receptor Agonists. AID 624172, 2012. HEK293 GLP-1R CRE-luciferase, luminescence, 4-6 h; cells express a hypersensitive GLP-1R form. Potency, µM (series often up to 45.6 µM), hits mostly activators. 0.007% of 380,000 active
Target sequence (P43220 whole entry, looked up): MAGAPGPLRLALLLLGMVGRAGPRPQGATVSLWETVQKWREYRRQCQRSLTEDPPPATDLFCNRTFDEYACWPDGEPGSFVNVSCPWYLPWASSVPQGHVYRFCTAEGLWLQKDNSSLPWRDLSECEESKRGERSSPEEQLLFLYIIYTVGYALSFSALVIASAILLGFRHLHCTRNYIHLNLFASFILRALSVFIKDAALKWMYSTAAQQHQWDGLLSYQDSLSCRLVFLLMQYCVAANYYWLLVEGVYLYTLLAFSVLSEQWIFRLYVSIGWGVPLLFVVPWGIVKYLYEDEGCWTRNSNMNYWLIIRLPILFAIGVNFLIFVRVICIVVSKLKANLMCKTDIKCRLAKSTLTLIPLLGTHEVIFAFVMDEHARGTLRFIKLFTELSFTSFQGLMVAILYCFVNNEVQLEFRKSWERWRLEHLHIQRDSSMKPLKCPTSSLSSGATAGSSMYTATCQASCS
GLP1R cytotox = qHTS of GLP-1 Receptor Inverse Agonists: Cytotox Screen; HEK293 cAMP-luciferase reporter cells, luminescence, 24 h; Potency, µM (series often up to 38.3 µM), hits mostly inhibitors; 0.13% of 410,000 active; AID 624418, 2012;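 also: loss of luciferase light is scored as toxicity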
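Here, cytotoxicity is scored as loss of luminescence. The MLSMR collection was tested on cells seeded in medium containing 10% Nu serum, with a 24 hr compound exposure preceded by 12 hours of culture.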
BRCA1 expr up = qHTS Assay to Identify Small Molecule Activators of BRCA1 Expression | MCF7-BRCA1-FFLuc reporter, luminescence, 48 h; response scale: scaled: vehicle 0%, 10 µM genistein 100% | Potency, µM (doses to about 46.1 µM), actives largely listed as activators | 1.1% of 380,000 active | AID 624202, 2012; also: nearly all actives have a fitted effect of over 80% in size
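48 h compound treatment of MCF7-BRCA1-FFLuc cells (phenol-red free MEM, 37 °C), then 15 min with luciferase substrate and luminescence imaging.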
GLP-1R inv ag = qHTS of GLP-1 Receptor Inverse Agonists (Inhibition Mode) | Glucagon-like peptide 1 receptor (Homo sapiens), P43220 | HEK293 GLP-1R CRE-luciferase, luminescence, 24 h; GLP-1R form is constitutively active | Potency, µM (titrated, usually from 38.3 µM), most hits filed as inhibitors | 1.6% of 410,000 active | AID 624417, 2012; also: nearly all actives have a fitted effect of over 55% in size
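HEK293 cells stably co-expressing constitutively active GLP-1R and a cAMP-responsive luciferase reporter were seeded in DMEM with 10% Nu serum, given compounds after 12 h, and incubated 24 h at 37 deg C. Luminescence was then read.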
Of the large screens only hits and unclear results are named; the others gave an inactive call. Calls follow the shape of the dose curve; as a rule, active = well fitted curve in the direction sought with a large enough effect; inconclusive = small, poorly fitted or top-dose-only effect, or another doubt; inactive = no such curve, though single readings can be large; an effect the other way counts as inactive or inconclusive.

COc1ccc(NC(=O)c2cc(-c3cccs3)on2)cc1	BRCA1 expr up 4.5µM
Cc1ccc(-c2nc(CNC(=O)NC3CCCCC3)c(C)o2)cc1	none (no result: GLP-1R agonist, BRCA1 expr up)
O=C(N/N=C/c1ccccc1F)NC12CC3CC(CC(C3)C1)C2	BRCA1 expr up 5.01µM, GLP-1R inv ag inconclusive
COc1ccc(NC(=O)NC(=O)c2ccccc2)cc1	BRCA1 expr up 1.12µM
CC1(c2ccccc2)NC(=O)N(CC(=O)Nc2ccc3c(c2)CCC3)C1=O (centres undefined)	GLP-1R inv ag 10µM
CC1(C(=O)O)CCC2(C)CCC3(C)C(=CC(=O)C4C5(C)CCC(O)C(C)(C)C5CCC43C)C2C1 (centres undefined)	none (no result: GLP1R cytotox, BRCA1 expr up, GLP-1R inv ag)
CC(=C/c1ccccc1)/C=N/NC(=O)c1cnccn1	BRCA1 expr up inconclusive
CCCC(O)c1nc2ccccc2n1CCCOc1ccc(Cl)cc1 (centres undefined)	none (no result: GLP-1R agonist)
Cc1ccccc1OCC(=O)Nc1sc2c(c1C#N)CC(C)(C)NC2(C)C	GLP-1R inv ag inconclusive
COc1ccc(N(Cc2ccccc2)S(=O)(=O)c2cccc(C(=O)NC3=NCCS3)c2)cc1	GLP-1R inv ag 10µM
Cc1ccc([N+](=O)[O-])cc1NC(=O)CN(C(=O)c1ccccc1Cl)C1CCCCC1	GLP-1R inv ag 10µM
Cc1cccc(C(=O)N=c2sccn2C)c1[N+](=O)[O-]	BRCA1 expr up 5.01µM
O=[N+]([O-])c1ccc(N=Nc2ncc[nH]2)cc1	GLP1R cytotox 5.62µM, GLP-1R inv ag inconclusive
COCCCNC(=O)c1ccc(-n2c(-c3ccccc3)cc3c2CCCC3)cc1	none (no result: GLP-1R agonist, BRCA1 expr up)
COc1ccc(OCCCSc2ncccn2)cc1	BRCA1 expr up 13µM
N#Cc1ccc(COc2ccc(CCO)cc2-n2nc3ccccc3n2)cc1	GLP-1R inv ag inconclusive
COC(=O)c1[nH]c2ccc(F)cc2c1NS(=O)(=O)c1ccc(F)c(C)c1	GLP-1R inv ag inconclusive
COC(=O)c1sc(NC(=O)c2cc(C)on2)nc1C	BRCA1 expr up 10µM
CCCCNC(=O)C(NC(=O)c1ccccc1)C(=O)c1ccccc1 (centres undefined)	none (no result: GLP-1R agonist, BRCA1 expr up)
Cc1ccc(Cn2c(C(C)Nc3nc(-c4ccc(F)cc4)cs3)nc3cc(C(F)(F)F)ccc32)cc1 (centres undefined)	GLP-1R inv ag 10µM
COc1cc(NC(=O)c2cc(C)nc3c2c(C)nn3-c2ccccc2Cl)cc(OC)c1	GLP-1R inv ag 13µM
C=CCc1cccc(/C=N/NC(=O)CNc2ccccc2)c1O	GLP1R cytotox inconclusive, GLP-1R inv ag 3.5µM
O=C(Cc1cccc(C(F)(F)F)c1)Nc1ccc(S(=O)(=O)N2CCCC2)cc1	GLP-1R inv ag inconclusive
Cc1nn(-c2ccccc2)c(OC(=O)c2ccc(F)cc2)c1S(=O)(=O)c1ccccc1	none
CCOC(=O)C1(Cc2ccccc2C)CCCN(C(=O)c2sccc2C)C1 (centres undefined)	GLP-1R inv ag 10µM
Cc1cc(C)c2oc(-c3cccc(NC(=O)COc4ccc(Cl)cc4C)c3C)nc2c1	none (no result: GLP-1R agonist, GLP1R cytotox, GLP-1R inv ag)
CCc1ccc(-c2csc(NC(=O)C3CCCO3)c2C(=O)OC(C)C)cc1 (centres undefined)	GLP-1R inv ag 1.3µM
Cc1cc(C)nc(SCC(=O)N2CCc3ccccc32)n1	BRCA1 expr up 5.62µM
CN(C)S(=O)(=O)c1ccc(C(=O)NCCOc2ccccc2)cc1	none
O=C(NNC(=O)c1cccs1)c1ccc(Br)cc1	BRCA1 expr up 13µM
N#CC(C#N)=Cc1cn(-c2ncc(C(F)(F)F)cc2Cl)c2ccccc12	GLP-1R inv ag 7.94µM
Nc1ncc(S(=O)(=O)NCc2cccc(Cl)c2)cn1	none (no result: GLP-1R agonist, BRCA1 expr up)
Cc1ccc(-c2nc3ccsc3c(=O)o2)cc1	BRCA1 expr up 12.6µM
NC(=O)[C@@H]1CC2(CC(c3cccc(NC(=O)CC(c4ccccc4)c4ccccc4)c3)=NO2)CN1C(=O)COc1ccc(Cl)cc1 (some centres undefined)	GLP-1R inv ag 11.2µM
CCc1ccccc1NC(=O)Nc1cccn(Cc2ccccc2F)c1=O	GLP-1R inv ag 10µM
C(=Nc1ccc(/C=C/c2ccnc3ccccc23)cc1)c1cccs1	none (no result: GLP-1R agonist, GLP1R cytotox, GLP-1R inv ag)
COc1cc(OC)c(NC(=O)CCc2c(C)nc3c4c(C)cc(C)nc4nn3c2C)cc1Cl	none (no result: GLP-1R agonist, BRCA1 expr up)
CC(C)(C)c1ccc(-c2nnc(NC(=O)c3ccccc3)s2)cc1	BRCA1 expr up 3.16µM, GLP-1R inv ag inconclusive
CCCCN(CC)C(=O)CSc1c2c(nc3ccc(Cl)cc13)CCCC2	GLP1R cytotox inconclusive, GLP-1R inv ag 10µM (no result: GLP-1R agonist, BRCA1 expr up)
CCc1ccc(CN(Cc2ccco2)c2cnc(S(C)(=O)=O)nc2C(=O)Nc2ccccc2Cl)cc1	GLP-1R inv ag inconclusive (no result: GLP-1R agonist, BRCA1 expr up)
CN(C)c1ccc(CN(Cc2ccco2)C(=O)c2ccc(F)cc2)cc1	GLP-1R inv ag inconclusive (no result: GLP-1R agonist, BRCA1 expr up)
CCN(CC)C(=O)c1cc(-c2ccc(Br)cc2)on1	BRCA1 expr up 7.9µM
CC(C)NC(=O)N1CC(c2ccccc2)C(c2ccc(Cl)cc2)=N1 (centres undefined)	GLP-1R inv ag 4µM
C=CCC1(CC=C)CCCN1C(=O)c1cc(COc2cccc(C(F)(F)F)c2)on1	GLP-1R inv ag 10µM
FC(F)(F)c1cc(-c2cccc(Br)c2)nc2ncnn12	none
Nc1cc(N)nc(SCCOc2ccccc2)n1	BRCA1 expr up 13µM
NNC(=O)c1[nH]c2ccc(Br)cc2c1-c1ccccc1	GLP-1R inv ag inconclusive
Cc1ccc(NC(=O)CN2CCC(Cc3ccccc3)CC2)cc1S(=O)(=O)N(C)C	GLP-1R inv ag 8.9µM
O=C(OCc1ccccc1)c1c(-c2ccccc2)oc2c1C(OCCO)CCC2 (centres undefined)	GLP-1R inv ag inconclusive
COc1ccc(NC(=O)CN2CCCN(Cc3ccc(Cl)cc3)S2(=O)=O)cc1Cl	none (no result: GLP-1R agonist, BRCA1 expr up)
CCCCCc1ccc(OCCCC[n+]2ccccc2)c(CCCCC)c1	GLP1R cytotox inconclusive, GLP-1R inv ag 6.3µM
COc1cc(/C=N/n2cnnc2)ccc1OCc1ccccc1	none
O=C(Cn1cc(COc2ccc(C(=O)c3ccccc3)cc2)nn1)c1ccc(O)cc1	GLP-1R inv ag inconclusive
Cc1cc(C)c(CSc2ncc(-c3ccc([N+](=O)[O-])cc3)[nH]2)c(C)c1	GLP-1R inv ag 8.9µM
CCOC(=O)c1c(NC(=O)c2cc(-c3ccc(OC)cc3)on2)sc(C)c1C	none (no result: GLP-1R agonist, BRCA1 expr up)
COc1ccc(C)cc1NC(=O)c1ccccc1NS(=O)(=O)c1ccc(Cl)s1	GLP-1R inv ag 3.98µM
O=C(Nc1nnc(-c2ccc(F)cc2)s1)c1ccco1	BRCA1 expr up 2.82µM
C[C@@H]1CN([C@H](C)CO)C(=O)CCCn2cc(nn2)CO[C@H]1CN(C)S(=O)(=O)c1ccc(-c2ccccc2)cc1	none
Cc1ccc2c(c1)[C@H]1[C@H](CO2)[C@H](c2ccccc2)[C@]2(C)C(=O)Nc3ccc(Cl)cc3C(=O)N12	GLP-1R inv ag 6.31µM
CCCCNC(=O)CSc1c2c(nc3ccc(Cl)cc13)CCCC2	none (no result: GLP-1R agonist, BRCA1 expr up)
CCCCCOc1ccc(CN2CCOCC2)cc1Cl	BRCA1 expr up 8.9µM, GLP-1R inv ag inconclusive
CCOC(=O)C(CC)Sc1ncnc2c1c(-c1ccccc1)cn2-c1ccc(OC)cc1 (centres undefined)	GLP-1R inv ag inconclusive (no result: GLP-1R agonist, BRCA1 expr up)
CC(=O)N=c1scc(-c2ccccc2)n1-c1cccc(O)c1	GLP-1R inv ag 11µM
CC(C)(C)c1ccc(C(=O)NNc2cc(N3CCCCC3)nc(N3CCCCC3)n2)cc1	GLP1R cytotox inconclusive, GLP-1R inv ag 3.2µM
COc1ccc(C)cc1NC(=O)Cc1c(C(=O)O)c(C)cn1C	none (no result: GLP-1R agonist, BRCA1 expr up)
